High-throughput results (PubChem BioAssay)
NPSR antag: neuropeptide S receptor (human) antagonism, cAMP; Q6W5P4; CHO-NPSR cells, cAMP TR-FRET, antagonist mode; Potency, µM (series often up to 38.3 µM), for inactives: at the top dose activity change, negative = inhibition, most hits filed as inhibitors; 220,000 tested, 1% active; active = well fitted curve in the direction sought with a large enough effect; inconclusive = small, poorly fitted or top-dose-only effect, or another doubt; inactive = no such curve, though single readings can be large; an effect the other way counts as inactive or inconclusive; also: potency is read from the fitted curve at half-maximal effect; nearly all actives have a fitted effect of over 50% in size
Sfp PPTase inh: inhibitors of Bacillus subtilis Sfp phosphopantetheinyl transferase; Biochemical Sfp PPTase activity, qHTS; Potency, µM, without a hit: largest response in the series, negative = inhibition, actives largely listed as inhibitors; Q9F4F7; AID 1490; 310,000 tested, 3.5% active; active = well fitted curve in the direction sought with a large enough effect; inconclusive = small, poorly fitted or top-dose-only effect, or another doubt; inactive = no such curve, though single readings can be large; an effect the other way counts as inactive or inconclusive;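 also: the enzyme is Sfp with the accession as filed and its product quenches rhodamine fluorescence; potency is read from the fitted curve at half-maximal effect; 0% = enzyme reaction without inhibitor and -100% = no enzyme wells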
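Step 1, compound plus 15 nM Sfp-PPTase, 15 min, room temperature. Step 2, add rhodamine-CoA (5 uM) and BHQ-2-YbbR (12.5 uM). Step 3, read 525/598 nm fluorescence at 0 and 30 min.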
ALDH1A1 inh: inhibitors of human aldehyde dehydrogenase 1A1. Purified ALDH1A1, NADH fluorescence, propionaldehyde substrate. P00352. AID 1030. Potency, µM (titrated, usually from 75.3 µM), without a hit: top-dose activity, negative = inhibition, actives largely listed as inhibitors. 220,000 tested, 7.3% active;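 also: potency is read from the fitted curve at half-maximal effect; plate controls were no enzyme wells and a reference inhibitor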
KDM4E inh: inhibitors of human JMJD2E histone demethylase | Potency, µM (doses to about 57.1 µM), for the others: at the highest dose activity change, negative = inhibition, usual class: inhibitors | JMJD2E catalytic domain, FDH-coupled NADH fluorescence (FDH is formaldehyde dehydrogenase) | 230,000 tested, 1.6% active | AID 2147 | B2RXH2;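 also: potency is read from the fitted curve at half-maximal effect; 0% = wells with enzyme and -100% = buffer wells without enzyme; nearly all actives have a fitted effect of over 50% in size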
GoLoco inh red: blocks human Gai1 binding to RGS12 GoLoco peptide, red readout | P63096 | Gai1:RGS12 GoLoco peptide FP, rhodamine, 10 min | Potency, µM (titrated, usually from 61.6 µM), inactives show top-dose activity, negative = inhibition, actives largely listed as inhibitors | 230,000 tested, 0.44% active | AID 880; active = well fitted inhibition curve with a large enough effect, not every such curve was filed as active; inactive = no such curve, though single readings can be large or run the other way; also: potency is read from the fitted curve at half-maximal effect; nearly all actives have a fitted effect of over 30% in size
Target sequence (P63096 whole entry, looked up): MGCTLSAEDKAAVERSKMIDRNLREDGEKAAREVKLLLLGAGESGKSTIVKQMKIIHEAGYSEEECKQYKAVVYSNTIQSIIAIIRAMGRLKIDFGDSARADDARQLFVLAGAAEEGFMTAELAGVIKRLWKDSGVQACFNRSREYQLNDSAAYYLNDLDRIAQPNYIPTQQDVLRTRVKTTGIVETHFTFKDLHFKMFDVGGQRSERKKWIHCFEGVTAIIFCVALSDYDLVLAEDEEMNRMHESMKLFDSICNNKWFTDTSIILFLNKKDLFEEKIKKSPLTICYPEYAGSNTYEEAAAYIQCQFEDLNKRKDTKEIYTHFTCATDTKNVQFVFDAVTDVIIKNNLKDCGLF
Coupling enz: counter-screen for Giardia aldolase inhibitors: coupling enzyme system. coupling enzyme system counterscreen, AmpLite Red fluorescence. activity change, negative = inhibition, % at 58.2 µM, hits read low. 290,000 tested, 0.67% active; in the data active = activity change below about -30%
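Final compound at 57.5 uM, incubated 10 min at RT with coupling enzyme reagent (glyceraldehyde-3-phosphate), then 20 min with substrate and AmpLite Red detection. Fluorescence read at 525/598 nm; tests interference with the coupling assay, not aldolase inhibition.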
Starred values were filed as active, the others as inactive; [ ] = dose if it differs, or a comment. In the library only some 8.5% were active in any assay of this set; here they are far more common. Unless noted, calls follow the shape of the dose curve; as a rule, active = well fitted inhibition curve with a large enough effect (not every such curve was filed as active); inconclusive = small, poorly fitted or top-dose-only effect, or another doubt; inactive = no such curve, though single readings can be large or run the other way. Unless noted, % is scaled to controls: 0 for no effect and ±100 for the full control effect.

For CC(=O)Nc1ccc2c(c1)CCCN2C(=O)c1ccccc1 the results were NPSR antag 10.2%[7.67 µM], Sfp PPTase inh 11.0%, ALDH1A1 inh 14.1µM*, KDM4E inh -10.0%, GoLoco inh red 9.2% and Coupling enz -0.9.
`C[C@@H]1C(=O)N(S(=O)(=O)c2ccccc2[N+](=O)[O-])[C@H]1c1ccc(-c2ccccc2)cc1` gave Sfp PPTase inh 16.2% and Coupling enz 13.9.
`Cc1ccc(S(=O)(=O)N/N=C\c2ccc3c(c2)OCO3)c(C)c1` gave Sfp PPTase inh -5.0%.
CCn1c(=O)c2c3c(sc2n2c(=S)[nH]nc12)CCC3 was read as NPSR antag -0.9%[46.1 µM], Sfp PPTase inh -6.2%, ALDH1A1 inh 9.9%, KDM4E inh 5.5%, GoLoco inh red -17.2% and Coupling enz 1.5.
For Cc1cccc(OCCN2C(=O)c3ccccc3C2=O)c1 the results were NPSR antag -36.0%, Sfp PPTase inh -4.5%, ALDH1A1 inh 8.7%, KDM4E inh -8.4%, GoLoco inh red 13.1% and Coupling enz 0.3.
For CCC(C)(C)n1nnnc1CN(Cc1cc2cc(OC)ccc2[nH]c1=O)C1CCCC1 the results were NPSR antag inconclusive, Sfp PPTase inh 11.8%, ALDH1A1 inh -8.7%, KDM4E inh inconclusive, GoLoco inh red 1.4% and Coupling enz 0.7.
`c1cncc(-c2nn3c(Cn4nnc5ccccc54)nnc3s2)c1` gave NPSR antag 4.2%[46.1 µM], Sfp PPTase inh 31.6µM*, ALDH1A1 inh 7.08µM*, KDM4E inh inconclusive, GoLoco inh red 0.9% and Coupling enz -0.6.
For O=C(NC(=S)Nc1ccc(CN2CCOCC2)cc1)c1ccc([N+](=O)[O-])cc1 the results were NPSR antag 11.9%, Sfp PPTase inh 50.1µM*, ALDH1A1 inh inconclusive, KDM4E inh -2.4%, GoLoco inh red -0.4% and Coupling enz 0.2.
Cc1ccc(Cl)cc1N(C(=O)c1csnn1)C(C(=O)NC1CCCC1)c1ccco1 (configuration not stated) was read as Sfp PPTase inh 19.9% and Coupling enz -2.8.
Cc1ccc(C)c(S(=O)(=O)N2CCN(C(C(=O)Nc3ccc(F)cc3)c3ccccc3)CC2)c1 (configuration not stated) was read as NPSR antag -5.5%, Sfp PPTase inh 10.1%, ALDH1A1 inh 11.2µM*, KDM4E inh -1.9%, GoLoco inh red -6.5% and Coupling enz -4.6.
For COc1ccccc1N1CCN(CC(=O)Nc2ccc(C)c(F)c2)CC1 the results were NPSR antag -13.3%[46.1 µM], Sfp PPTase inh inconclusive, ALDH1A1 inh 14.1µM*, KDM4E inh -13.8%, GoLoco inh red 10.1% and Coupling enz -4.4.
Cc1ccc(C(=O)NC(NC(=O)c2ccc(C)cc2)c2cccc([N+](=O)[O-])c2)cc1 was read as NPSR antag -19.2%[46.1 µM], Sfp PPTase inh 3.2%, ALDH1A1 inh -3.1%, KDM4E inh 3.6% and Coupling enz -2.0.
For Cc1ccccc1NC(=S)NNc1ncc(C(F)(F)F)cc1Cl the results were NPSR antag -5.9%[46.1 µM], Sfp PPTase inh -2.2%, ALDH1A1 inh 10µM*, KDM4E inh -4.1%, GoLoco inh red -1.9% and Coupling enz 3.5.
Screening CC(C)C(=O)Nc1cccc(NC(=S)NC(=O)c2ccccc2Cl)c1 returned NPSR antag -6.6%[46.1 µM], Sfp PPTase inh 4.2%, ALDH1A1 inh inconclusive, KDM4E inh 0.7%, GoLoco inh red 9.1% and Coupling enz 2.1.
Screening Cc1ccc(CNC(=O)Nc2cccs2)cc1 returned NPSR antag -9.3%[46.1 µM], Sfp PPTase inh 17.8µM*, ALDH1A1 inh inconclusive, KDM4E inh 11.2%, GoLoco inh red 17.8% and Coupling enz -0.4.
For COC(=O)C(NS(=O)(=O)CCl)C(C)C (configuration not stated) the results were Sfp PPTase inh 10.4% and Coupling enz 2.1.
